Screening data (PubChem)
Sm TGR block: inhibitors of Schistosoma mansoni thioredoxin glutathione reductase; Q962Y6; Potency, µM (top dose mostly 114 µM), for the others: at the highest dose activity change, negative = inhibition, hits mostly inhibitors; purified TGR, DTNB reduction, TNB absorbance 405 nm; 3% of 360,000 active; further: on the % scale 0 is the no-effect control and ±100 the full control effect; nearly all actives have a fitted effect of over 60% in size
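Kinetic colorimetric format: TGR-catalysed, NADPH-driven DTNB reduction monitored via TNB absorbance. Enzyme dispensed at 20 nM; compound exposure 15 min at room temperature before reaction start.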
SARS PLpro yeast: SARS-CoV PLP inhibition in yeast | S. cerevisiae expressing SARS-CoV PLpro, growth rescue | Potency, µM (titrated, usually from 32.9 µM), for the others: at the highest dose activity, positive = growth rescue, most hits filed as activators | 0.19% of 330,000 active; calls by dose curve; further: 0% is about no effect; nearly all actives have a fitted effect of over 55% in size
Pf growth 96h: P. falciparum growth inhibition at 96 hour, primary screen for plastid delayed-death inhibitors | P. falciparum luciferase reporter growth, 96 h | Potency, µM (top dose mostly 28.7 µM), for the others: top-dose activity change, negative = inhibition, actives largely listed as inhibitors | 6.9% of 320,000 active | AID 504834; further: on the % scale 0 is the no-effect control and ±100 the full control effect
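Erythrocytes infected with luciferase-expressing P. falciparum were dispensed at 2% hematocrit and 0.05% parasitemia (final), then incubated with compounds 96 hours at 37 C in 5% CO2. Luminescence after detection reagent addition reported growth.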
Pf growth 48h: inhibits P. falciparum growth in the first generation, 48 h; Potency, µM (highest dose often 28.7 µM), for the others: at the highest dose activity change, negative = inhibition, usual class: inhibitors; P. falciparum luciferase growth in erythrocytes, 48 h; 5.9% of 310,000 active; further: on the % scale 0 is the no-effect control and ±100 the full control effect
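Parasite viability was followed by luminescence of a genomically integrated firefly luciferase. Cultures held 0.1% parasitemia at 2% hematocrit (final), incubated under 5% CO2 at 37 C.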
* hit, by the source's call; u = inconclusive; x = not tested or not shown. Most compounds without a hit are left out; they make up all but 12% or so of the library. Unless noted, the call rests on the fitted dose curve; in most records, active means well fitted curve in the direction sought with a large enough effect; inconclusive means small, poorly fitted or top-dose-only effect, or another doubt; inactive means no such curve, though single readings can be large; an effect the other way counts as inactive or inconclusive. Potency means the concentration at half of the fitted maximal effect.

SMILES	Sm TGR block	SARS PLpro yeast	Pf growth 96h	Pf growth 48h
CCOC(=O)c1ccc(NC(=S)NCCCN2CCCC2=O)cc1	8.1%	-0.5%	2.62µM*	44.0%
O=C(Cc1ccc(Cl)cc1)N1CCN(C(=O)c2ccco2)CC1	u	-0.6%	48.4%	2.4%
Cc1cc(C(=O)Nc2ccc(N3CCOCC3)cc2)c2ccccc2n1	4.0%	-2.1%	13.1µM*	9.28µM*
CC1CCc2sc(C(=O)N(C)CC(=O)Nc3ccc(N4CCOCC4)cc3)cc2C1 (stereo unspecified)	-14.2%	-6.9%	u	u
CN1CSC2=C(C#N)C(c3cccc(OCc4ccccc4)c3)CC(=O)N2C1 (stereo unspecified)	0.0%	6.7%	u	x
COc1ccc(C2=C(Nc3ccc(C)cc3)c3ccccc3C2=O)cc1	-2.6%	-5.4%	-15.1%	0.828µM*
O=C(Cn1c(=O)c2cccn2c2ccccc21)NCCc1ccc(Cl)cc1	-1.0%	3.8%	10.4µM*	27.2%
CCc1ccc(OC(=O)Nc2ccccc2)cc1	1.6%	-6.8%	35.5%	32.1%
CCC1(c2ccc(C)cc2)NC(=O)N(C(C)C(=O)Nc2ccc(N3CCOCC3)cc2)C1=O (stereo unspecified)	-5.5%	-6.7%	u	u
CC(C)c1ccc(NC(=S)NC2CCN(Cc3ccccc3)CC2)cc1	0.1%	-9.8%	u	10.4µM*
CC(Sc1nnc(-c2cccs2)n1-c1ccccc1)C(=O)NCc1ccc2c(c1)OCO2 (stereo unspecified)	-3.5%	7.3%	10.4µM*	x
CC(=O)N1/C(=C/c2ccc(N(C)C)cc2)C(=O)c2ccccc21	28.2µM*	-32.2%	u	-17.8%
Cc1nc2nc(SCC(=O)NCc3ccccc3)nn2c(C)c1Cc1ccccc1Cl	6.3%	x	x	x
CC1(C)C(O)=C(c2nc3ccccc3[nH]2)C(=N)N1c1ccccc1	6.6%	-0.6%	8.28µM*	u
COc1ccc(OC)c(Nc2c3ccccc3nc3ccccc23)c1	-14.6%	-3.6%	u	1.65µM*
CC1CCC(NC(=O)CSc2ccc(S(=O)(=O)N(C)C)cn2)CC1 (stereo unspecified)	-6.9%	0.9%	u	u
CCC(CC)C(=O)NC1CC(=O)N(c2ccc3c(c2)OCCO3)C1 (stereo unspecified)	5.9%	x	x	x
c1ccc(-c2nc3nc4ccccc4nc3n2CC2CCCO2)cc1 (stereo unspecified)	-34.9%	0.4%	-12.5%	15.3%
CSCCC(N)C(=O)O (stereo unspecified)	x	x	-5.1%	-5.4%
CC[C@@H]1C/C=C\Cc2ccccc2[C@@H](C(=O)C[C@@H](O)CC(C)=O)OC1=O	x	1.2%	x	x
CCOc1ccc(NC(=S)NNC(=S)Nc2cccc(C(F)(F)F)c2)cc1	-0.4%	1.4%	13.1µM*	u
COc1ccc(/C(N)=N/OC(=O)CC2CCCCC2)cc1	1.7%	0.4%	30.0%	14.0%
C=CCN1C(=O)c2ccccc2NC1c1ccc(Br)s1 (stereo unspecified)	-3.9%	1.3%	10.4µM*	13.1µM*
Cc1ccc(NC2CCCN(C(=O)c3ccoc3)C2)cc1C (stereo unspecified)	-27.1%	-0.2%	10.4µM*	0.0%
Cc1ccc(NC(=O)CN(C)C(=O)C2CC(=O)N(Cc3ccccc3)C2)cc1 (stereo unspecified)	-19.9%	19.0%	11.3%	12.8%
SMILES	Sm TGR block	SARS PLpro yeast	Pf growth 96h	Pf growth 48h
OCCC1CN(Cc2cccc3nonc23)CCN1C1CCCCC1 (stereo unspecified)	2.2%	1.1%	14.7µM*	-1.8%
CCOc1cccc(-c2nnc3sc(-c4cc(OC)c(OC)cc4OC)nn23)c1	-21.2%	1.8%	35.4%	1.2%
CC1C/C(=N\NC(=O)c2cccnc2)CC(C)(C)C1 (stereo unspecified)	5.0%	0.5%	4.6%	12.7%
COC(=O)c1[nH]c2cccc(OC)c2c1NC(=O)CN1CCN(c2cccc(OC)c2)C(C)C1 (stereo unspecified)	-3.4%	-16.7%	-14.1%	u
O=C(Nc1nnc(C2CC2)s1)C1CCCCN1S(=O)(=O)c1ccccc1 (stereo unspecified)	4.9%	3.0%	-9.6%	13.1µM*
CCN1CCc2c(sc(NC(=O)c3ccc4ccccc4c3)c2C(N)=O)C1	2.6%	-0.5%	u	11.7µM*
CSc1ccccc1OCc1cc(C(=O)N(C)Cc2ccc3nsnc3c2)no1	0.1%	-1.7%	81.7%	31.4%
CC1=C(C)/C(=N\OC(=O)/C=C/c2ccccc2)C=CC1=O	-15.0%	4.5%	u	10.4µM*
Cc1cccc(CCNC(=O)C2CCCN(S(=O)(=O)c3ccc4c(c3)oc(=O)n4C)C2)c1 (stereo unspecified)	-4.6%	x	x	x
CCc1ccc(CN(Cc2cn[nH]c2-c2ccc(OC)cc2)C(=O)Nc2ccc(C)c(F)c2)cc1	23.0%	x	x	x
Cc1ccc(C(=O)NNC(=O)c2ccc(Br)s2)cc1S(=O)(=O)N1CCOCC1	6.5%	-0.2%	-22.2%	-21.0%
CN1C(=O)C(C)(C)c2cc(S(=O)(=O)N3CCCC(C(=O)NCc4ccc(F)cc4)C3)ccc21 (stereo unspecified)	-21.7%	0.3%	10.4µM*	u
CCOc1ccc(NC(=O)CN(C)C(=O)/C=C/c2ccc(S(=O)(=O)N3CCCCCC3)cc2)cc1OCC	-7.1%	x	-1.8%	u
O=C(NCCN1C(=O)C2C3C=CC(C3)C2C1=O)Nc1ccccc1O (stereo unspecified)	u	-6.3%	9.28µM*	x
COC(=O)Nc1ccc(S(=O)(=O)NCCCCCC(=O)O)cc1	2.5%	0.4%	2.94µM*	6.6%
O=C(c1n[nH]c2ccccc12)N1CCN(S(=O)(=O)c2ccc3ccccc3c2)CC1	3.0%	-16.4%	149.8%	u
Cc1cc(Nc2ccccc2)nn1C(=O)c1ccc([N+](=O)[O-])cc1	5.3%	15.8%	9.28µM*	2.2%
COc1ccccc1C(CNC(=O)C(C)Oc1ccc(Br)cc1)N1CCCC1 (stereo unspecified)	12.5%	-2.6%	u	u
Cc1cc(C)nc(N2CCC(C(=O)Nc3ccc(Oc4ccccc4)cc3)CC2)n1	-7.5%	2.2%	11.7µM*	-8.4%
Cc1cc2cc(CNC(=O)c3ccc(Br)o3)ccc2n1C	14.1µM*	-0.4%	9.28µM*	u
Cc1ccc2c(=O)c(C(=O)c3ccc(F)cc3)cn(CC(=O)NCc3ccco3)c2n1	-21.1%	4.0%	u	5.0%
CC(=O)N1CCCc2cc(S(=O)(=O)N3CCCC(C(=O)Nc4ccc(F)cc4F)C3)ccc21 (stereo unspecified)	0.8%	x	x	x
CSc1ccc(S(=O)(=O)NCC(=O)OCC(=O)N(Cc2ccccc2)C(C)C)cc1[N+](=O)[O-]	0.5%	7.6%	-1.0%	-6.3%
Cc1ccc(-n2nc3c(c2NC(=O)C2CC2)CS(=O)(=O)C3)cc1	-10.9%	8.0%	-9.0%	8.0%
Cc1ccc(Cl)cc1N1CCN(S(=O)(=O)c2ccc3c(c2)CCN3C(=O)C2CCC2)CC1	2.5%	x	x	x
CCOc1ccc(C(NC(=O)/C=C/c2ccco2)c2ccc(OC)c(OC)c2)cc1 (stereo unspecified)	44.7µM*	-14.6%	u	u
Cc1nn(C)cc1/C=N/NC(=O)Cn1nnc(N)n1	3.2%	-1.1%	18.0%	12.7%
CC(=O)Nc1ncc2c(n1)CC(c1ccco1)CC2=O (stereo unspecified)	-27.1%	2.4%	30.3%	x
Cc1cc(NC(=O)COc2ccc3ccccc3c2Br)no1	x	1.0%	x	x
